“And” between values parts separate entries of the source, which are not always exact repeats. Equal entries are not always repeated. Records with an inconclusive call do not appear. The source made the active and inactive calls. The call rests on the fitted dose curve; in most records, active means well fitted curve in the direction sought with a large enough effect; inconclusive means small, poorly fitted or top-dose-only effect, or another doubt; inactive means no such curve, though single readings can be large; an effect the other way counts as inactive or inconclusive.
How the values were obtained:
[1] = qHTS of pediatric cancer cell lines to identify multiple opportunities for drug repurposing: Confirmatory screen for Rh18 cells (AID 1347125); conditions: Rh18 rhabdomyosarcoma cells, viability; series mostly up to 45.9 µM; further: nearly all actives have a fitted effect of over 55% in size; further: potency means the concentration at half of the fitted maximal effect
Method in brief: (§1)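 Cells (500-1,000/well) rested 5 h, then received compounds for 48 h; metabolically active cells were measured by CellTiter-Glo luminescence. Final concentrations spanned up to 46 µM (MIPE, 11-point) or 0.59 nM-46 µM (NPC, 8-point) in primary screens, 11-point in follow-ups.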

[2] = qHTS of pediatric cancer cell lines to identify multiple opportunities for drug repurposing: Confirmatory screen for OHS-50 cells (AID 1347128); conditions: OHS-50 osteosarcoma cells viability; series mostly up to 45.9 µM;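 further: compound exposure lasted 48 h at 37 degrees C; nearly all actives have a fitted effect of over 55% in size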; further: potency means the concentration at half of the fitted maximal effect
Method in brief: as §1

[3] = test system: Zika virus NS2B-NS3 protease (unlinked); experiment: Optimization of GU AMC qHTS for Zika virus inhibitors: Unlinked NS2B-NS3 protease assay (AID 1347151); conditions: recombinant ZIKV NS2B-NS3 protease, fluorogenic AMC substrate; series mostly up to 52.5 µM; further: nearly all actives have a fitted effect of over 80% in size; further: potency means the concentration at half of the fitted maximal effect
Method in brief: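 In this qHTS, compounds acted on 25 nM unlinked Zika NS2B–NS3 in pH 8.0 Tris/Tween buffer. Cleavage of an AMC peptide ran 15 min at room temperature, to about 20% conversion.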

[4] = test system: Zika virus NS2B-NS3 protease; experiment: Primary screen GU AMC qHTS for Zika virus inhibitors (AID 1347154); conditions: Zika NS2B-NS3 unlinked protease, AMC fluorogenic substrate; series mostly up to 54.1 µM; further: nearly all actives have a fitted effect of over 70% in size; further: potency means the concentration at half of the fitted maximal effect
Method in brief: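 Fluorogenic AMC-substrate cleavage by noncovalent NS2B-NS3 protease complex (25 nM, pH 8.0 Tris buffer with Tween 20) followed for 15 minutes at room temperature (~20% conversion). Percent inhibition from ex340/em450 signal change, fitted by 4-parameter Hill equation.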

[5] = target: Lysine-specific demethylase 5B (Homo sapiens) (UniProt Q9UGL1); experiment: Optimization screen for KDM5B Histone Demethylases FDH coupled qHTS against the LOPAC library (AID 1347166); conditions: KDM5B demethylation, FDH-coupled NADH fluorescence (FDH is formaldehyde dehydrogenase); at 57.5 µM (top of the series); further: 0% is about no effect
Sequence of Lysine-specific demethylase 5B (Homo sapiens) (Q9UGL1 whole entry, looked up): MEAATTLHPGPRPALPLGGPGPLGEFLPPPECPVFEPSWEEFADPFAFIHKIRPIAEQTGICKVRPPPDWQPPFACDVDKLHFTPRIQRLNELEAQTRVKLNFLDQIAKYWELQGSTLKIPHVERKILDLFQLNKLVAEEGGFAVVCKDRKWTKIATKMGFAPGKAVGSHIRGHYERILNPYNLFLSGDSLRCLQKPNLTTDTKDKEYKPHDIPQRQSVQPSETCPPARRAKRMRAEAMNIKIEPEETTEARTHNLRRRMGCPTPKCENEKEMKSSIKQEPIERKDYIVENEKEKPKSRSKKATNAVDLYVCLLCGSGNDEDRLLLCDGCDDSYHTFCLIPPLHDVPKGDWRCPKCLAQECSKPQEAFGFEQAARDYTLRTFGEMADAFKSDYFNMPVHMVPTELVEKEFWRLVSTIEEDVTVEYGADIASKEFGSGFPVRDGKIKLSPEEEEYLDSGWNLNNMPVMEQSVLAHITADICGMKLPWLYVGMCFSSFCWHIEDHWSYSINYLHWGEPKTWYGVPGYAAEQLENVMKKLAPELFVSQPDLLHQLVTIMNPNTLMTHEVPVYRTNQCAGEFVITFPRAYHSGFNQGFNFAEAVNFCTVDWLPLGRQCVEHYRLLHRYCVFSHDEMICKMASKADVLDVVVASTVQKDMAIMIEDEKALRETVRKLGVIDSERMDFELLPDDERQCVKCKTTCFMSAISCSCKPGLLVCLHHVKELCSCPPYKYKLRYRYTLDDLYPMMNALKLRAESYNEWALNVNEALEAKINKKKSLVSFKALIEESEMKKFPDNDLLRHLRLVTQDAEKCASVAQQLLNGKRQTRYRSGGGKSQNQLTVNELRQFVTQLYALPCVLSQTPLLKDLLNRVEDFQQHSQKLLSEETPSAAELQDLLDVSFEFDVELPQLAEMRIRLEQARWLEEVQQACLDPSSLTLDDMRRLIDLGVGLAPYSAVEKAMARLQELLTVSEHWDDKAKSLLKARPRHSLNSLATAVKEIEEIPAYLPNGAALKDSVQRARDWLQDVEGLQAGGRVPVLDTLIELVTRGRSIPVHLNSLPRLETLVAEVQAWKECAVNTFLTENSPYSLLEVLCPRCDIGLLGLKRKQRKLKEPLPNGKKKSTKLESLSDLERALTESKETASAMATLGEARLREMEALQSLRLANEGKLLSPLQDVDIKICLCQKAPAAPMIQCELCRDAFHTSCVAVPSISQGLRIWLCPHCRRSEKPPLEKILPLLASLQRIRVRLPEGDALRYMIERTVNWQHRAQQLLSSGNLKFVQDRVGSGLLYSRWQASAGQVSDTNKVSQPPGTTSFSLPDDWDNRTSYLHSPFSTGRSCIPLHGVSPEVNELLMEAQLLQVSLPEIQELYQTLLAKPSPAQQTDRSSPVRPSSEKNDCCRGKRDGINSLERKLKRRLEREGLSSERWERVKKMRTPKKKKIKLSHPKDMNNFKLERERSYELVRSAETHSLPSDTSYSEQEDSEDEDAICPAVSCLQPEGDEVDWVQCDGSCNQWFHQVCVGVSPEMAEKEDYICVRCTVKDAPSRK
Method in brief: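 KDM5BDeltaAP (200nM final) in 50mM HEPES pH 7.5, 0.01% Tween-20 was preincubated with compound for 10 min at room temperature. A substrate mix of 12.5uM H3K4Me3, 25uM a-ketoglutarate, ascorbate, Fe2+, NAD+ and formaldehyde dehydrogenase was then added. NADH fluorescence (340/450 nm) was read initially and after 30 min.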

[6] = qHTS of pediatric cancer cell lines to identify multiple opportunities for drug repurposing: Confirmatory screen for Saos-2 cells (AID 1347127); conditions: Saos-2 osteosarcoma cell viability; series mostly up to 45.9 µM; further: nearly all actives have a fitted effect of over 60% in size; further: potency means the concentration at half of the fitted maximal effect
Method in brief: as §1

[7] = qHTS of pediatric cancer cell lines to identify multiple opportunities for drug repurposing: Confirmatory screen for SK-N-SH cells (AID 1347129); conditions: SK-N-SH neuroblastoma cell viability; series mostly up to 46.1 µM;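 further: cells exposed to compound for 48 h before viability read; nearly all actives have a fitted effect of over 60% in size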; further: potency means the concentration at half of the fitted maximal effect
Method in brief: as §1

[8] = qHTS to identify inhibitors of the type 1 interferon - major histocompatibility complex class I in skeletal muscle: primary screen against the NCATS Pharmaceutical Collection (AID 1347407); conditions: human skeletal muscle cells, IFN-b-induced MHC-I HiBiT luminescence, 24 h; series mostly up to 45.9 µM;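 further: luminescence of HiBiT knocked into endogenous HLA-B as interferon-induced MHC class I level; on the % scale 0 is the no-effect control and ±100 the full control effect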
Method in brief: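 A qHTS format is used: 8-point, 1:5 compound series with 46 uM top final concentration, applied alongside 4 ng/ml IFN-beta to HLA-B*08:01-HiBiT knock-in myoblasts. Luminescence is measured after 24 h treatment.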

[9] = target: N-terminal Xaa-Pro-Lys N-methyltransferase 1 (Homo sapiens) (UniProt Q9BV86); experiment: qHTS Assay for Inhibitors of N-terminal methyltransferase 1 (NTMT1): LOPAC validation of the NTMT1 SAHH-coupled ThioGlo3 Assay (AID 1347143); conditions: recombinant NTMT1, SAHH-coupled ThioGlo3 fluorescence; series mostly up to 114 µM;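 further: SAH from peptide methylation measured as thiol fluorescence via SAHH coupling and ThioGlo3; nearly all actives have a fitted effect of over 70% in size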; further: potency means the concentration at half of the fitted maximal effect
Sequence of N-terminal Xaa-Pro-Lys N-methyltransferase 1 (Homo sapiens) (Q9BV86 whole entry, looked up): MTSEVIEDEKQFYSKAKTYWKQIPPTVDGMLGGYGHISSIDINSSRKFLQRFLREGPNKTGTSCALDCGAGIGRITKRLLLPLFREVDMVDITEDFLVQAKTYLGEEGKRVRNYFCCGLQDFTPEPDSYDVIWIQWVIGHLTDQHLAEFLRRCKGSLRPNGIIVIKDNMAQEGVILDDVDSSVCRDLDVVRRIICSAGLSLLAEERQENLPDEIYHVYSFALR
Method in brief: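 NTMT1 125nM + cpds (various conc.), 1 min RT; add SAM 100uM/SAHH 10uM/ThioGlo3 15uM (addition mix). SAHH-coupled thiol detection, Ex340/Em450, t0 and 30 min RT; signal normalized to background. LOPAC 1280-cpd pilot.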

[10] = qHTS of pediatric cancer cell lines to identify multiple opportunities for drug repurposing: Confirmatory screen for Rh30 cells (AID 1347126); conditions: Rh30 rhabdomyosarcoma cell viability; series mostly up to 45.9 µM; further: nearly all actives have a fitted effect of over 55% in size; further: potency means the concentration at half of the fitted maximal effect
Method in brief: as §1

[11] = test system: Zika virus NS2B-NS3 protease (linked construct); experiment: Confirmatory screen NINDS AMC qHTS for Zika virus inhibitors (AID 1347152); conditions: Purified linked NS2B-NS3, AMC substrate fluorescence; series mostly up to 56.6 µM; further: potency means the concentration at half of the fitted maximal effect; nearly all actives have a fitted effect of over 70% in size
Method in brief: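 Concentration-response confirmation used the NINDS linked protease (NS2B hydrophilic domain joined to NS3 protease domain), 1 nM, with a 15-min compound preincubation. Substrate, Nle-KRR-AMC at 10 microM, was read by UV fluorescence before and after 15 min.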

[12] = Confirmatory screen NINDS Rhodamine qHTS for Zika virus inhibitors (AID 1347161); conditions: purified enzyme assay, Rhodamine110 substrate fluorescence, 15 min; series mostly up to 114 µM; further: potency means the concentration at half of the fitted maximal effect; nearly all actives have a fitted effect of over 60% in size
Method in brief: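 Rhodamine110-peptide cleavage (1.5 µM substrate) by 25 nM linked NS2B-NS3 enzyme at pH 8.0 (Tris, Tween 20), after 15 min RT preincubation with compounds; 15-min fluorescence change normalized to controls and Hill-fitted.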

[13] = Vero cells viability qHTS for Zika virus inhibitors (AID 1347167); conditions: cytotoxicity counter-screen (Zika); series mostly up to 45.9 µM; further: on the % scale 0 is the no-effect control and ±100 the full control effect
Method in brief: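 Luminescent ATP readout (CellTiter Glo) after 30 min at 37 degrees C gives viability; cells in DMEM + 4% FBS were treated 24 to 48 hours with compound, following overnight attachment.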

[14] = Tertiary RLuc qRT-PCR qHTS assay for Zika virus inhibitors (AID 1347169); conditions: infected Vero cells, reporter luminescence, 48-72 h; series mostly up to 45.9 µM; further: top concentration of the series differs between compounds; on the % scale 0 is the no-effect control and ±100 the full control effect; nearly all actives have a fitted effect of over 55% in size
Method in brief: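 Inhibition of ZIKV-RLuc replication in Vero cells, read as Renilla luminescence 1-1.5 hrs after live-cell substrate addition, following 48-72 hrs infection at MOI 1-2 in presence of compound.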

[15] = test system: Zika virus NS2B-NS3 protease (unlinked complex); experiment: Primary screen GU Rhodamine qHTS for Zika virus inhibitors: Unlinked NS2B-NS3 protease assay (AID 1347159); conditions: Recombinant ZIKV NS2B-NS3 protease, Rhodamine110 substrate fluorescence; series mostly up to 107 µM; further: on the % scale 0 is the no-effect control and ±100 the full control effect; nearly all actives have a fitted effect of over 60% in size
Method in brief: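 In dose–response format, inhibition of unlinked protease (25 nM) was measured with 1.5 microM bis-peptide Rhodamine110 substrate. Aprotinin served as the intraplate control.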

CC(=O)[C@H]1CC[C@H]2[C@@H]3CCC4=CC(=O)CC[C@]4(C)[C@H]3CC[C@]12C
active: Potency [1] 23.3 µM | Potency [2] 26.1 µM
inactive: Potency [3] | Potency [4] | activity, negative = inhibition [5] -4.17%

CCOC(=O)c1ccc(C#Cc2ccc3c(c2)C(C)(C)CCS3)nc1
inactive: Potency [1] | Potency [6] | Potency [2] | Potency [7] | Potency [8]
active: Potency [4] 31.6 µM and 21.5 µM

CC(C)NCC(O)c1ccc(NS(C)(=O)=O)cc1 (stereo unspecified)
inactive: Potency [1] | Potency [6] | Potency [2] | Potency [7] | Potency [9] | Potency [3] | Potency [4] | activity, negative = inhibition [5] -4.54%

C[C@@H]1C[C@H]2[C@@H]3CCC4=CC(=O)C=C[C@]4(C)[C@@]3(Cl)[C@@H](O)C[C@]2(C)[C@@]1(OC(=O)c1ccco1)C(=O)CCl
inactive: Potency [4] | Potency [8]
active: Potency [1] 20.8 µM | Potency [6] 4.14 µM | Potency [2] 11.7 µM | Potency [7] 14.8 µM

O=S(=O)(O)CCS
inactive: Potency [1] | Potency [10] | Potency [7] | Potency [4] | Potency [8]

Nc1nc(N)c2nc(CNc3ccc(C(=O)NC(CCC(=O)O)C(=O)O)cc3)cnc2n1 (stereo unspecified)
inactive: Potency [1] | Potency [10] | Potency [6] | Potency [7] | Potency [13] | Potency [14]
active: Potency [2] 0.369 µM | Potency [9] 56.2 µM | Potency [3] 26.7 µM | Potency [11] 27.1 µM | Potency [4] 21.5 µM | Potency [12] 55.3 µM | activity, negative = inhibition [5] -994%

COc1cc([C@@H]2c3cc4c(cc3[C@H](O)[C@H]3COC(=O)[C@H]23)OCO4)cc(OC)c1OC
inactive: Potency [1] | Potency [10] | Potency [7] | Potency [4] | Potency [8]
active: Potency [6] 0.0414 µM

CCC(=O)O[C@]1(C(=O)CCl)[C@@H](C)C[C@H]2[C@@H]3CCC4=CC(=O)C=C[C@]4(C)[C@@]3(F)[C@@H](O)C[C@@]21C
inactive: Potency [1] | Potency [6] | Potency [2] | Potency [7] | Potency [4] | Potency [8]
active: Potency [10] 13.1 µM

Cn1nnc2c(C(N)=O)ncn2c1=O
inactive: Potency [1] | Potency [10] | Potency [6] | Potency [2] | Potency [7] | Potency [4] | Potency [8]

COc1cc2c(Nc3ccc(Br)cc3F)ncnc2cc1OCC1CCN(C)CC1
inactive: Potency [1] | Potency [6] | Potency [4] | Potency [15] | Potency [8]
active: Potency [7] 16.6 µM

C[C@@H](CN1CC(=O)NC(=O)C1)N1CC(=O)NC(=O)C1
inactive: Potency [1] | Potency [10] | Potency [6] | Potency [2] | Potency [7] | Potency [4] | Potency [8]

From PubChem BioAssay (NCATS)
